In PubChem BioAssay AID720690 (Broad Institute, 2013):
Entries with a potency or affinity are not part of this list. Activity calls are given as the source filed them.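 How the source made its calls: active means every repeat run showing a signal drop whose fitted half-maximal concentration is at most twice the top tested concentration; inconclusive means repeat runs disagree, or flat partial drop, or poor fit; inactive means the rest.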

Test: HEK293T cytotoxicity, dose response, cytotoxicity control for miR-122 modulator project, cell-based, activator set, cherry-pick (AID 720690)
Conditions: HEK293T viability, CellTiter-Glo luminescence, 48 h; series mostly up to 26 µM

Question: With `COC(=O)c1c(N)nc(C)n1-c1ccc(OC)cc1` as the compound, how does the outcome read?
Answer: The outcome was “inactive”.

Question: Which outcome does the source give for `CN1C(=O)c2cc(NC(=O)c3cccc(F)c3)ccc2OC[C@H]2O[C@H](CC(=O)O)CC[C@@H]21` here?
Answer: Its outcome is “inactive”.

Question: Which outcome does the source give for `C[C@H]1CN([C@@H](C)CO)C(=O)c2cc(C#Cc3cccnc3)cnc2O[C@H]1CN(C)S(=O)(=O)c1ccccc1F` here?
Answer: Its outcome is “inactive”.
